# Screening data deposited in PubChem BioAssay by National Center for Advancing Translational Sciences (NCATS).
# HT1080NT lethal – kills 2HG-producing HT-1080-NT fibrosarcoma cells; Potency, µM (series often up to 46.1 µM), usual class: cytotoxic; 1.6% of 360,000 active; HT-1080-NT fibrosarcoma viability, CellTiter-Glo ATP luminescence, 48 h;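 further: NT is the 2HG producing partner of a matched IDH1 knockdown line; nearly all actives have a fitted effect of over 55% in size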
#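 Viability of the 2HG-overproducing fibrosarcoma line after 48 hours of compound exposure at 37 degrees C was determined by luminescence with CellTiter-Glo, and concentration-effect curves were then fitted and categorized.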
# DT40 TDP1 CPT – DT40-hTDP1 cell growth loss with CPT; chicken DT40 Tdp1-/-;hTDP1 cells + 20 nM CPT, ATP luminescence, 48 h; Potency, µM (titrated, usually from 46.2 µM), actives largely listed as inhibitors; 12% of 420,000 active; further: nearly all actives have a fitted effect of over 55% in size
#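 Chicken DT40 Tdp1-/- cells stably complemented with human TDP1 were seeded at 400 cells/well in medium containing 20 nM camptothecin, exposed to pin-transferred compounds, and grown at 37 °C for at least 48 hr. Viability was read as ATP luminescence.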
# HT1080 IDH1KD tx – toxicity to HT-1080 IDH1 knockdown cells (counter line). 2% of 360,000 active. HT-1080 IDH1 knockdown viability, ATP luminescence, 48 h. Potency, µM (titrated, usually from 46.1 µM), actives largely listed as cytotoxic. AID 686971
#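 % activity derives from luminescence (CellTiter-Glo), normalised to DMSO and no-cell wells. HT-1080-IDH1KD cells, 750/well, had 48 h compound exposure at 37 °C.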
# TDP1 cell noCPT – qHTS for Inhibitors of human tyrosyl-DNA phosphodiesterase 1 (TDP1): qHTS in cells in absence of CPT | Potency, µM (highest dose often 46.2 µM), actives largely listed as inhibitors | 15% of 420,000 active | DT40 Tdp1-/- hTDP1 cells, no CPT, ATP luminescence, 48 h; further: nearly all actives have a fitted effect of over 55% in size
#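 Compound effects on proliferation are scored in DT40 Tdp1-/-;hTDP1 cells in the absence of CPT. ATP levels (CellTiter-Glo luminescence) are recorded after a ≥48 hr, 37 °C incubation.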
# IL-1B inflam inh – blocks inflammasome-driven IL-1 beta release; AID 743279; activity change, % at 57.5 µM; THP-1 LPS/ATP IL-1B secretion, AlphaLISA, 16 h; active compounds read low; 4.7% of 360,000 active; in the data active means activity change below about -50%; inconclusive means mostly about -30% to -49%
#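 Secreted IL-1B measured by AlphaLISA bead assay after 16 h compound exposure of THP-1 cells; compounds (final up to 57.5 uM) added 1 h before LPS (250 ng/mL) and ATP (1.25 mM) stimulation; lower signal means less secretion.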
# Numbers stand for hits; i = inactive; ? = inconclusive; nt = no result shown. Sampled rows, rich in hits. Any-hit rate of the full collection: about 19%. Unless noted, the call rests on the fitted dose curve; in most records, active means well fitted curve in the direction sought with a large enough effect; inconclusive means small, poorly fitted or top-dose-only effect, or another doubt; inactive means no such curve, though single readings can be large; an effect the other way counts as inactive or inconclusive.
SMILES,HT1080NT lethal,DT40 TDP1 CPT,HT1080 IDH1KD tx,TDP1 cell noCPT,IL-1B inflam inh
C#CCN(C[C@H]1[C@H](OC(=O)NCc2ccc(OC)c(OC)c2)[C@H](OC(=O)NCc2ccc(OC)c(OC)c2)C[C@H]2C(=O)N(c3ccccc3)C(=O)[C@@H]12)S(=O)(=O)c1ccc(C)cc1,i,i,i,?,i
CCCc1nnc(NC(=S)Nc2ccccc2)s1,i,4.6µM,i,3.3µM,i
COc1ccc(CN(C(=O)/C=C/C(=O)c2ccc(OC)cc2O)C(C(=O)NC2CCCCC2)c2ccncc2)cc1 (stereo unspecified),i,?,i,?,?
CCCc1cc(=O)n2[nH]c(NC(=O)c3ccccc3Cl)nc2n1,nt,i,nt,i,nt
COCCCn1c(=S)[nH]c2sc3c(c2c1=O)CCCS3,i,i,i,i,i
Clc1cccc(/C=N/Nc2nc(Cl)nc3ccccc23)c1,i,23µM,i,?,i
Cc1cc(C)cc(NC(=O)CCn2cnc3cc(C)c(C)cc32)c1,i,i,i,?,?
Cc1c(Nc2ccc3nonc3c2[N+](=O)[O-])c(=O)n(-c2ccccc2)n1C,i,i,i,i,i
CC(C)C(=O)NC(=S)Nc1ccccc1N1CCN(C(=O)c2ccc(Cl)cc2)CC1,i,?,i,16.4µM,i
O=C(CN1C(=O)CSc2ccc(S(=O)(=O)N3CCCC3)cc21)NCc1ccc(F)cc1Cl,nt,i,nt,i,nt
Cc1cccc(-n2ccnc2SCC(=O)Nc2nccs2)c1C,i,?,i,16µM,i
COc1ccc(Br)c(C(=O)Nc2cc3c(cc2N2CCCCC2)n(C)c(=O)c(=O)n3C)c1,nt,23µM,nt,8.2µM,nt
CCOc1ccc(-c2nonc2NC(=O)COc2c(C)cc(C)cc2C)cc1OCC,nt,?,nt,i,nt
O=C(O)c1[nH]c(-c2ccccc2)c2c1C(=O)N(C1CC1)C2=O,i,i,i,?,i
O=c1c(CCc2ccccc2)nc2cnc(Oc3ccccc3)nc2n1C[C@H]1CCCO1,nt,?,nt,18µM,nt
Cc1c(C(=O)Nc2ccncc2)sc2nc(-c3ccc(F)cc3)cn12,?,7.31µM,?,5.17µM,i
COc1ccccc1OCCNC(=O)c1ccccc1C,i,i,i,i,i
COc1ccc(C(CC(=O)Nc2ccc(C)cn2)N2Cc3ccccc3C2=O)cc1 (stereo unspecified),i,i,i,?,i
CCOC(=O)CSc1nc2c(sc3ccccc32)c(=O)n1Cc1ccc(C)cc1,nt,21µM,nt,?,nt
O=S(=O)(c1ccccc1)[C@@]1(c2ccc(Br)cc2)C[C@@H]2ON=C(c3cccc(Br)c3)[C@@H]2C1,i,?,i,18µM,i
CCCCCCCCCCCCC(=O)N1CCCC[C@H]1CNC(=O)[C@@H](N)CCCCN,nt,13.3µM,nt,21.1µM,nt
O=S(=O)(NCc1cn2ccsc2n1)c1cccs1,i,i,i,i,i
CC(OC(=O)Cc1n[nH]c(=O)c2ccccc12)C(=O)Nc1ccc(Cl)cn1 (stereo unspecified),i,?,i,?,i
COc1ccc(-c2cc(-c3nc4ccccn4c3NCc3ccccc3)ccc2OC)cc1,?,?,?,?,-56
O=C(O)COc1cccc(-c2ocnc2-c2nc(-c3ccccc3)c(-c3ccccc3)o2)c1,nt,i,nt,i,nt
SMILES,HT1080NT lethal,DT40 TDP1 CPT,HT1080 IDH1KD tx,TDP1 cell noCPT,IL-1B inflam inh
O=C(CCN1C(=O)/C(=C\c2ccccc2F)SC1=S)N1CCCCC1,i,3.66µM,i,2.91µM,?
O=C(NCC(O)c1ccc2ccccc2c1)c1c(F)cccc1F (stereo unspecified),i,i,i,i,i
CCOC(=O)C(C)Oc1cccc2c(=O)n(CC(=O)N3CCCc4ccccc43)ccc12 (stereo unspecified),i,i,i,i,i
O=C(c1ccco1)N(CCCN1CCOCC1)c1nc(-c2ccc(F)cc2)cs1,?,23.1µM,?,15.8µM,-87.6
CC(C)(C(=O)O)c1ccc([C@H](O)CCCN2CCC(C(O)(c3ccccc3)c3ccccc3)CC2)cc1,?,i,i,i,i
O=[N+]([O-])c1ccc(COc2cccc(CN3CCCCC3)c2)cc1,i,?,i,16µM,i
O=[N+]([O-])c1ccc(C[n+]2cccc3ccc4cccnc4c32)cc1,?,1.84µM,?,1.64µM,i
CN(C(=O)c1ccc(Br)o1)C1(C)CCS(=O)(=O)C1 (stereo unspecified),?,i,i,i,i
COc1ccc(Cl)cc1/C=N/NC(=O)c1c(-c2ccccc2)noc1C,i,i,i,i,i
O=C(CCC(=O)c1ccccc1)Nc1ccc(F)c(Cl)c1,nt,i,nt,i,nt
COc1ccc2oc3cc(C)[n+]([O-])c(-c4ccc(C)cc4)c3c2c1,i,?,i,0.21µM,i
O=C(CSc1ncnc2nc[nH]c12)N1CCN(c2ccc(Cl)cc2)CC1,?,23.1µM,i,13µM,i
COc1cc(SC)ccc1C(=O)Nc1ccc2ncccc2c1,?,?,i,?,i
Cc1ccc(S(=O)(=O)N2CC(O)C[C@H]2C(=O)OCC(=O)c2ccccc2)cc1 (stereo partly specified),i,i,i,i,i
Cc1ccc(Nc2nc(N)nc(-c3oc4ccccc4c3C)n2)cc1,0.0065µM,0.21µM,0.01µM,0.058µM,i
O=[N+]([O-])c1ccc(S(=O)(=O)NCC(c2cccnc2)N2CCc3ccccc3C2)cc1 (stereo unspecified),i,?,i,21µM,i
COc1cc(Nc2ccc(S(N)(=O)=O)cc2)c([N+](=O)[O-])nc1[N+](=O)[O-],i,16µM,i,?,i
COc1ccc(C(=O)NCC2(N3CCN(C)CC3)CCCCC2)cc1,nt,i,nt,i,nt
COc1ccc(Br)cc1S(=O)(=O)NCCc1cccs1,i,i,i,i,i
COc1cccc2sc(=NC(=O)CS(=O)(=O)c3ccccc3)n(C)c12,i,?,i,15µM,i
COc1cccc(Nc2ncc3nc(C)c(=O)n(C[C@H]4CCCO4)c3n2)c1,nt,i,nt,i,nt
COc1ccc(OC)c(NC(=O)c2cccc(NC(=O)c3ccco3)c2)c1,?,?,i,?,i
Cc1ccccc1N=C(NO)c1nonc1N,i,i,i,i,i
CCOC(=O)[C@]12CCC=C1N(Cc1cccc3ccccc13)C(=O)[C@H](CC(=O)N1CCSCC1)C2,?,?,i,18µM,i
